From PubChem BioAssay (EPA / NIEHS) come the findings set out here.

The AC50 is the midpoint of the concentration-response curve, whichever way the signal moves.

Test [1] is described as follows: CCTE_Shafer_MEA_dev_mutual_information_norm: CCTE's Neural Network Formation Assay for Mutual Information Normalization, Shafer Lab (AID 2284091).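 As to AC50: mutual information between electrodes summarised as area under curve across four recording days; potency is for a decrease in mutual information relative to DMSO.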 The method in brief: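 Neurons from rat cortex were seeded at 1.5 x 10^5 cells/well onto PEI-coated MEAs in a laminin drop, then exposed to compound from day 0 for twelve days. Network recordings on four days gave mutual information, summarised by AUC relative to DMSO.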

The nature of test [2]: CCTE_Shafer_MEA_dev_correlation_coefficient_mean: CCTE's Neural Network Formation Assay for Mean Correlation Coefficient, Shafer Lab (AID 2284093).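 As to AC50: well mean pairwise spike train correlation integrated as AUC over recording days 5 to 12; potency fitted for loss of correlation relative to DMSO vehicle wells.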 The method in brief:
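Spontaneous activity recorded on days 5, 7, 9 and 12 post-plating; pairwise spike correlations are averaged across active electrodes and collapsed to an area-under-curve. Rat cortical cultures are dosed from plating through 12 days, with compound renewed at media changes.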

Test [3] can be described thus: UKN2_HCS_IMR90_neural_migration: University of Konstanz (UKN) Leist Lab Neural Crest Cell Migration Assay in human induced IMR90 Pluripotent Stem Cells (UKN2) (AID 2284204). Conditions: actives raise or lower the signal. The method in brief:
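Stopper-exclusion migration (cMINC), human iPSC-derived neural crest cells; N2-S + EGF/FGF; compound added 24 h post-stopper removal, 24 h exposure. Readout: calcein-AM/Hoechst 30 min, HCS fluorescence imaging; bidirectional fitting, DMSO baseline.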

Test [4] is described as follows: UKN4_HCS_LUHMES_neurite_outgrowth: University of Konstanz (UKN) Leist Lab Neurite Outgrowth Assay in human LUHMES cells (UKN4) (AID 2284206). Conditions: actives raise or lower the signal. The method in brief:
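After 24 h compound treatment beginning shortly after replating of 2-day-differentiated LUHMES cells, calcein-AM and H-33342 live staining allowed high-content imaging of neurite area and viability. Fitted bidirectionally against DMSO.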

The nature of test [5]: CCTE_Mundy_HCI_Cortical_Synap_Neur_Matur_NeuriteSpotCountPerNeuriteLength: CCTE's Synaptogenesis and Neurite Maturation Assay in rat cortical cells for Neurite Spot Count per Neurite Length, Mundy Lab (AID 2284210). The method in brief:
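Read-out: synaptophysin puncta counted along MAP2-stained neurites, normalised to neurite length, by automated high-content imaging. Rat cortical cells; AraC DIV 5; chemical dosing DIV 7; termination DIV 12. DMSO baseline.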

The nature of test [6]: CCTE_Mundy_HCI_Cortical_NOG_NeuriteLength: CCTE's Neurite Outgrowth Assay in rat cortical cells for Neurite Length, Mundy Lab (AID 2284213).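 As to AC50: neurites imaged about 48 to 50 h after chemical exposure began.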 The method in brief: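 First, rat primary cortical cells were plated and, 2 h later, given test chemical as a 1/10 dilution. Finally, βIII-tubulin immunostaining enabled automated imaging of neurite length.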
Test [7] can be described thus: CCTE_Mundy_HCI_Cortical_Synap_Neur_Matur_NeuriteLength: CCTE's Synaptogenesis and Neurite Maturation Assay in rat cortical cells for Neurite Length, Mundy Lab (AID 2284214). The method in brief:
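Neurite length quantified by automated high-content imaging of MAP2, synaptophysin and Hoechst staining. Rat cortical cells received chemical from DIV 7 to DIV 12 […], glial growth arrested by AraC at DIV 5; DMSO baseline.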

The nature of test [8]: CCTE_Mundy_HCI_Cortical_Synap_Neur_Matur_NeuriteSpotCountPerNeuron: CCTE's Synaptogenesis and Neurite Maturation Assay in rat cortical cells for Neurite Spot Count per Neuron Count, Mundy Lab (AID 2284215). The method in brief: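 Synapse density is scored as synaptophysin spots along neurites per neuron in fixed rat cortical neurons, measured at DIV 12 after chemical dosing at DIV 7. DMSO is the negative control and activity baseline.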

The nature of test [9]: CCTE_Mundy_HCI_Cortical_Synap_Neur_Matur_SynapseCount: CCTE's Synaptogenesis and Neurite Maturation Assay in rat cortical cells for Synapse Count, Mundy Lab (AID 2284218). The method in brief: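 High-content imaging of synaptophysin puncta per MAP2-positive neuron (Hoechst nuclei) in rat cortical cells exposed DIV 7–12 after glial arrest with AraC at DIV 5; decrease relative to DMSO scored.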

Test [10] is described as follows: CCTE_Mundy_HCI_hN2_NOG_NeuriteCount: CCTE's Neurite Outgrowth Assay in human hN2 cells for Neurite Count, Mundy Lab (AID 2284219; active = hit-call score of the fitted dose curve at least 0.9, where 1 is the maximum). The method in brief: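 In this morphology assay, hNP1-derived neurons received test chemical 2 h post-plating and were fixed two days later in warm paraformaldehyde/sucrose containing Hoechst 33342. Neurites, labelled by rabbit anti-βIII-tubulin (1:800) and Alexa Fluor-488 (1:500), were counted automatically.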

Test [11] is described as follows: CCTE_Mundy_HCI_hN2_NOG_NeuriteLength: CCTE's Neurite Outgrowth Assay in human hN2 cells for Neurite Length, Mundy Lab (AID 2284220; active = hit-call score of the fitted dose curve at least 0.9, where 1 is the maximum). The method in brief:
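Read-out is neurite length from high-content imaging of βIII-tubulin/Alexa Fluor-488-labelled neurons, referenced to DMSO controls.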

Test [12] is described as follows: CCTE_Mundy_HCI_hN2_NOG_NeuronCount: CCTE's Neurite Outgrowth Assay in human hN2 cells for Neuron Count, Mundy Lab (AID 2284221; active = hit-call score of the fitted dose curve at least 0.9, where 1 is the maximum). The method in brief:
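Read-out is the number of betaIII-tubulin-positive neurons imaged by automated high-content analysis, with DMSO as negative control.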

The nature of test [13]: CCTE_Shafer_MEA_acute_LDH: CCTE's Lactate Dehydrogenase Assay for Cytotoxicity in the Neural Acute Assay, Shafer Lab (AID 2284086; active = hit-call score of the fitted dose curve at least 0.9, where 1 is the maximum;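 also: active means LDH release rises above DMSO vehicle level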). The method in brief: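 LDH released during 40 min compound exposure of primary rat cortical cultures, quantified by absorbance at 490 nm in collected medium. Fitting direction positive versus DMSO vehicle.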
Test [14] in a line: IUF_NPC1b_proliferation_BrdU_72hr: Leibniz Research Institute for Environmental Medicine (IUF) 72-hour Neural Progenitor Cell Bromodeoxyuridine (BrdU) Proliferation Assay (NPC1b) (AID 2284207). The method in brief: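 Luminescent BrdU ELISA measured DNA synthesis during the last 16 h of a 72 h exposure of primary human neural progenitor spheres grown with EGF and FGF. Signal was fitted relative to DMSO controls.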

Test [15] in a line: IUF_NPC1a_proliferation_area_72hr: Leibniz Research Institute for Environmental Medicine (IUF) 72-hour Neural Progenitor Cell Proliferation Area Assay (NPC1a) (AID 2284208). The method in brief: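 Proliferation is scored as sphere area gain in primary human fetal neural progenitors treated for 72 h in EGF/FGF-containing medium. Viability, LDH and BrdU readouts come from the same wells.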

Test [16] in a line: IUF_NPC1_viability_72hr: Viability Assessment at 72 hours in the Leibniz Research Institute for Environmental Medicine (IUF) Neural Progenitor Cell Proliferation Assay (NPC1) (AID 2284209). The method in brief:
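Viability was measured by resazurin-to-resorufin fluorescence (alamar blue) after 72 h of continuous exposure without compound renewal. Each well held one hNPC sphere (gestational week 16-19 fetal cortex, 0.25-0.35 mm) cultured in EGF/FGF proliferation medium at 37C and pH 7.2-7.6.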

Test [17] can be described thus: CCTE_Mundy_HCI_Cortical_NOG_NeuriteCount: CCTE's Neurite Outgrowth Assay in rat cortical cells for Neurite Count, Mundy Lab (AID 2284212).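 Also: cells fixed about two days after chemical exposure began.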 The method in brief:
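Rat cortical primary cells; compound added 2 h post-plating, 1/10 dilution of working solution. Anti-betaIII-tubulin/AF488 ICC; ArrayScan neurite count vs DMSO.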

Test [18] is described as follows: TAMU_PeakParms_SingleDonor1434_Chronotropy: Texas A&M University (TAMU) 1.5-hr Human Induced Pluripotent Stem Cell (iPSC)-derived Cardiomyocytes Calcium (Ca+2) Flux Assay for Cardiotoxicity: Chronotropy (changes in peak frequency) (AID 2284217). The conditions noted are these: actives raise or lower the signal. The method in brief: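 iPSC-derived cardiomyocytes (single donor 1434) dosed at 0.2, 1, 10 and 100 uM in 0.5% DMSO for 1.5 h at 37C; Ca2+ dye fluorescence gave average beat frequency. Zero-beat points removed; bidirectional fit versus DMSO, POD as EC05.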

The nature of test [19]: CCTE_Mundy_HCI_Cortical_Synap_Neur_Matur_BPCount: CCTE's Synaptogenesis and Neurite Maturation Assay in rat cortical cells for Branch Point Count, Mundy Lab (AID 2284211). The method in brief: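 HCI read-out of branch points from MAP2/synaptophysin/Hoechst immunofluorescence; rat cortical cultures, AraC DIV 5, dosing DIV 7, fixed DIV 12; fit in positive direction vs DMSO baseline.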

Test [20] can be described thus: CCTE_Mundy_HCI_Cortical_Synap_Neur_Matur_NeuriteCount: CCTE's Synaptogenesis and Neurite Maturation Assay in rat cortical cells for Neurite Count, Mundy Lab (AID 2284222).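 Also: exposure from day 7 to day 12 in vitro with readout at day 12.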 The method in brief: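 Rat primary cortical cells; AraC added at DIV 5, chemicals dosed with media change at DIV 7 through DIV 12. MAP2/synaptophysin/Hoechst immunostaining, high-content imaging of neurite number; fitted relative to DMSO.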

The structures appear in SMILES notation. Records with an inconclusive call do not appear. Active and inactive are the calls of the source. The calls were made as follows, unless noted: active = hit-call score of the fitted dose curve at least 0.9, where 1 is the maximum; inactive = score below 0.9.

`O=C(O)CCC(F)(F)C(F)(F)C(F)(F)C(F)(F)C(F)(F)F`: the outcome in [1] and in test [2] was inactive.
Take `NC(C(F)(F)F)C(F)(F)F`: the compound was called inactive in test [1] and in test [2].
On to `C=CC(F)(F)C(F)(F)C(F)(F)C(F)(F)F`, for which the outcome in test [1] and in test [2] was inactive.
In the case of `Nc1ccn([C@@H]2O[C@H](CO)[C@@H](O)C2O)c(=O)n1` (some centres not stated), the half-maximal activity concentration (AC50) in test [1] was 74.4 nM (active); in test [2], 91.9 nM (active); in test [6], 5.88 µM (active); in [7], 17.1 µM (active); in test [8] it was 15.9 µM (active); in test [9] it was 16 µM (active). The AC50 in test [12] was 1.47 µM (active). Moreover, the compound was classed as inactive in test [3], in test [4], in test [5], in test [10] and in [11].
As to `O=C(OC(=O)C(F)(F)C(F)(F)F)C(F)(F)C(F)(F)F`, the compound was called inactive in test [1] and in [2].
`OCC(CO)(CBr)CBr`: the outcome in test [13] was inactive.
For the compound `O=CC(F)(F)C(F)(F)C(F)(F)F`, the outcome in test [1] and in test [2] was inactive.
`Oc1c(Cl)cc(Cl)cc1Sc1cc(Cl)cc(Cl)c1O`: the compound was classed as inactive in test [13].
As for `O=C(CCCN1CCC(O)(c2ccc(Cl)cc2)CC1)c1ccc(F)cc1`, the compound was called inactive in test [13], in test [3], in [14], in [15] and in test [16]. The AC50 in test [1] is 163 nM (active); in test [2], 1740 nM (active); in [4], 13.1 µM (active); in test [5], 50 µM (active); in [6], 6.16 µM (active); in [7] it was 21.2 µM (active). The AC50 in [8] is 17.8 µM (active); in [9], 18.4 µM (active); in test [10] it was 37.9 µM (active); in [11], 22.4 µM (active); in [12], 20.3 µM (active).
As for `FC(F)=C(F)C(F)(F)C(F)(F)C(F)(F)C(F)F`, the outcome in test [1] and in test [2] was inactive.
With `O=C1NS(=O)(=O)c2ccccc21`, the outcome in [13], in test [1], in test [2], in test [14], in test [15] and in test [16] was inactive. For the same compound, the result in [5], in [17], in [6], in test [7], in test [8] and in [18] was inactive. Moreover, the call in test [9], in test [10] and in [11] was inactive.
As to `COC(=O)C(F)(F)C(F)(F)C(F)(F)C(F)(F)C(F)(F)F`, the outcome in test [1] and in test [2] was inactive.
`CN(Cc1cnc2nc(N)nc(N)c2n1)c1ccc(C(=O)N[C@@H](CCC(=O)O)C(=O)O)cc1`: the AC50 in [1] was 19.1 nM (active); in test [2], 18.9 nM (active); in test [19] it was 44.9 nM (active); in test [7], 0.0328 µM (active). Also, the compound was called inactive in test [5], in test [17], in [6], in test [8], in [9] and in test [10]. Further, the compound was classed as inactive in [11], in test [12] and in test [20].
